Source: PubChem BioAssay (EPA / NIEHS)
Values joined by “and” are separate entries in the source; they are usually repeats but may differ in a detail not shown here. Identical values can stand only once. Results filed as inconclusive are left out. Some compounds were tested as several samples or in several runs, with calls that do not always agree. Active and inactive are the calls of the source. Rule for the calls: active = hit-call score of the fitted dose curve at least 0.9, where 1 is the maximum; inconclusive = response in the unintended direction; inactive = score below 0.9.

Key:
[1] = ATG_XTT_Cytotoxicity: Cytotoxicity Assessment in the Attagene TRANS-FACTORIAL HepG2 Assay (AID 2283584)
Summary of the method: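 HepG2 cells transiently transfected with GAL4-UAS multiple reporter units, dosed 24 h; cytotoxicity read by XTT as loss of signal versus DMSO baseline.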

[2] = TOX21_p53_BLA_p2_viability: Viability Assessment in the Tox21 HCT-116 p53 Agonism Beta-lactamase Assay, Phase 2 (AID 2283591);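 note: compound exposure lasted 16 h at 37 °C; actives lower the ATP signal meaning cytotoxicity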
Summary of the method: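 HCT-116 p53-bla cells (4000/well) rested 5 h at 37C, then received compounds in DMSO (217-fold dilution) for 16 h at 37C, 5% CO2. After the CCF4 read, CellTiter-Glo was added; ATP luminescence was read after 30 min at room temperature.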

[3] = biological target: Cellular tumor antigen p53 (Homo sapiens) (UniProt P04637); assay: TOX21_p53_BLA_p2_ratio: Tox21 HCT-116 p53 Agonism Beta-lactamase Assay, Ratio, Phase 2 (AID 2283592)
Cellular tumor antigen p53 (Homo sapiens), sequence (P04637 whole entry, looked up): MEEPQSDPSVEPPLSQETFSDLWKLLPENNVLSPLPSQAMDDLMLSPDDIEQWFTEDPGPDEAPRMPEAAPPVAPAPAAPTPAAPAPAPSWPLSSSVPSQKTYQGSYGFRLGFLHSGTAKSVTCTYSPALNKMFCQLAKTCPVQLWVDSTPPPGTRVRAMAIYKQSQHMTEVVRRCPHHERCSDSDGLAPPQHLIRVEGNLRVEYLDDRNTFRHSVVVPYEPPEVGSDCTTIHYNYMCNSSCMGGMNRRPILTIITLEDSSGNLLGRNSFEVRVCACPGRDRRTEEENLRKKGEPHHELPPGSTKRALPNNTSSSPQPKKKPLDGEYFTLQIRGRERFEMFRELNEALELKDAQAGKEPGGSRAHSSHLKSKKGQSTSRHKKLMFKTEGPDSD
Summary of the method: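 HCT-116 cells with p53-responsive beta-lactamase reporter, 4000 cells/well, preincubated 5 h, then compound in DMSO (217-fold dilution) for 16 h at 37C. CCF4-AM substrate 2 h at room temperature; 460/530 nm emission ratio fitted upward versus DMSO.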

[4] = biological target: Cellular tumor antigen p53 (Homo sapiens) (UniProt P04637); assay: TOX21_p53_BLA_p3_ratio: Tox21 HCT-116 p53 Agonism Beta-lactamase Assay, Ratio, Phase 3 (AID 2283596)
Summary of the method: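 HCT116 p53-bla cells (4000/well) given compound in DMSO (217-fold dilution) after 5 h, incubated 16 h at 37C. CCF4-AM substrate 2 h at room temperature; 460/530 nm emission ratio, gain fitted against DMSO.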

[5] = biological target: Cellular tumor antigen p53 (Homo sapiens) (UniProt P04637); assay: TOX21_p53_BLA_p5_ratio: Tox21 HCT-116 p53 Agonism Beta-lactamase Assay, Ratio, Phase 5 (AID 2283599)
Summary of the method: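 HCT-116 cells carrying a p53-inducible beta-lactamase reporter were seeded at 4000 cells/well and dosed after 5 h with compound in DMSO (217-fold dilution). After 16 h at 37C, CCF4-AM substrate was added for 2 h, and the 460/530 nm emission ratio was scored as gain-of-signal versus DMSO.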

[6] = TOX21_p53_BLA_p5_viability: Viability Assessment in the Tox21 HCT-116 p53 Agonism Beta-lactamase Assay, Phase 5 (AID 2283600)
Summary of the method: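 HCT-116 p53 beta-lactamase reporter cells, 4000/well, were exposed to compound (pin transfer, 217-fold dilution) for 16 hours at 37C. Cellular ATP was read by CellTiter-Glo luminescence after 30 min at room temperature.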

[7] = TOX21_p53_BLA_p4_viability: Viability Assessment in the Tox21 HCT-116 p53 Agonism Beta-lactamase Assay, Phase 4 (AID 2283597);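 note: hits lower the luminescence signal meaning cytotoxicity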
Summary of the method: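 HCT-116 p53-bla cells, 4000/well, dosed after 5 h attachment and incubated 16 h at 37 °C, 5% CO2. Viability from CellTiter-Glo ATP luminescence after 30 min at room temperature, taken after the beta-lactamase read; loss of signal indicates cytotoxicity.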

[8] = biological target: Cellular tumor antigen p53 (Homo sapiens) (UniProt P04637); assay: TOX21_p53_BLA_p4_ratio: Tox21 HCT-116 p53 Agonism Beta-lactamase Assay, Ratio, Phase 4 (AID 2283601)
Summary of the method: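 HCT116 cells carrying an inducible beta-lactamase reporter were plated at 4000 cells/well, rested 5 h, then exposed to compounds in DMSO (217-fold dilution) for 16 h at 37C. CCF4-AM substrate was loaded 2 h at room temperature; 460/530 nm emission ratio scored gain-of-signal versus DMSO.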

[9] = TOX21_p53_BLA_p3_viability: Viability Assessment in the Tox21 HCT-116 p53 Agonism Beta-lactamase Assay, Phase 3 (AID 2283593);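 note: cells exposed to compound for 16 h before reading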
Summary of the method: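 HCT-116 cells (4000/well) rested 5 h at 37C, then got DMSO compounds by pin tool (217-fold dilution) for 16 h at 37C, 5% CO2. After the bla read, CellTiter-Glo was added and luminescence read at 30 min, room temperature.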

Measured: AC50

CCCCSCCCC
not listed: [7] | [8] | [9]
inactive: all other assays above

C=CCOC(=O)CCCCCC
inactive: [1] | [2] | [7] | [8]

Cc1ncc([N+](=O)[O-])n1CCO
not listed: [2]
inactive: all other assays above

CCCCCCCC(=O)OCC(O)CO (stereo not given)
not listed: [2]
inactive: all other assays above

CC(=O)c1ccccn1
not listed: [4] | [8] | [9]
inactive: all other assays above

COC(=O)C=C(C)CCC=C(C)C
not listed: [2] | [6] | [8]
inactive: all other assays above

C#CC(C)N(C)C(=O)Nc1ccc(Cl)cc1 (stereo not given)
not listed: [4] | [9]
inactive: all other assays above

O=C(CS)OCCOC(=O)CS
active: [3] 42.9 µM | [5] 58.3 µM | [8] 53.3 µM
inactive: [1] | [2] | [7]

C[Si]1(C)O[Si](C)(C)O[Si](C)(C)O1
inactive: [1] | [2] | [4] | [8]

C=CCCC(=O)/C=C/C1C(C)=CCCC1(C)C (stereo not given)
not listed: [4] | [9]
inactive: all other assays above

Oc1c(Cl)cc(Cl)c(Cl)c1Cc1c(O)c(Cl)cc(Cl)c1Cl
inactive: [1] | [9] | [6]
active: [3] 10.3 µM and 583 nM and 984 nM | [9] 39.9 µM and 568 nM | [4] 19.5 µM and 446 nM and 1.07 µM | [7] 36.9 µM and 49.3 µM and 1.62 µM | [5] 13.8 µM and 26.4 µM and 18.6 µM | [8] 42.2 µM and 43.5 µM and 6.65 µM

CC=CC=CCOC(=O)C(C)C
inactive: [1] | [2] | [9] | [4] | [7]

COC(=O)c1ccc(C)cc1C1=NC(C)(C(C)C)C(=O)N1 (stereo not given) (tested in a mixture with another compound)
not listed: [5] | [8] | [9]
inactive: all other assays above

O=C1OC[C@H](Cc2cccc(O)c2)[C@H]1Cc1cccc(O)c1
inactive: [1] | [2] | [5] | [6] | [8]

C=C1CC[C@H](O)C/C1=C/C=C1\CCC[C@]2(C)[C@@H]([C@H](C)/C=C/[C@H](C)C(C)C)CC[C@@H]12
active: [3] 76.4 µM and 45.8 µM | [9] 61.1 µM and 45.8 µM and 42.2 µM | [7] 45.8 µM | [5] 70.5 µM | [6] 79.6 µM
inactive: [1] | [3] | [4] | [7] | [5] | [6] | [8]

c1ccc(CCc2ccccc2)cc1
not listed: [4] | [7] | [9]
inactive: all other assays above

Cc1ccc(C)o1
inactive: [1] | [2] | [9] | [5] | [8]

NC(=S)NNC(N)=S
not listed: [2]
inactive: all other assays above

O=c1c(O)c(-c2ccc(O)cc2)oc2cc(O)cc(O)c12
not listed: [6] | [7] | [9]
inactive: all other assays above

CC1C2CC(CC2C2CCCC(O)C2)C1(C)C (stereo not given)
not listed: [2]
inactive: all other assays above

CN(C)C(=O)Nc1ccc(Oc2ccc(Cl)cc2)cc1
not listed: [2]
inactive: all other assays above

CC(=O)OCCCc1ccccc1
not listed: [2] | [6] | [7]
inactive: all other assays above

O=[N+]([O-])c1cccc(Cl)c1
not listed: [2] | [6] | [7]
inactive: all other assays above

CN(C)CCOC(C)(c1ccccc1)c1ccccn1 (stereo not given)
not listed: [2] | [9]
inactive: all other assays above

C[Si](C)(C)O[Si](C)(C)C
not listed: [2] | [4]
inactive: all other assays above

CC(C=O)Cc1ccc(C(C)(C)C)cc1 (stereo not given)
not listed: [2] | [4]
inactive: all other assays above

ON=C1CCCCC1
not listed: [2] | [9]
inactive: all other assays above
